Assay outcomes deposited in PubChem by National Center for Advancing Translational Sciences (NCATS).
In the library only some 19% were active in any assay of this set; here they are far more common.
MCF10A rereplic = DNA re-replication induction in MCF 10a cells; MCF 10A DNA re-replication, Hoechst nuclear intensity, 48 h; AID 624296; 350,000 tested, 2.9% active; Potency, µM (doses to about 46.1 µM), hits mostly activators; further: nearly all actives have a fitted effect of over 50% in size
SW480 rereplic = inducers of DNA re-replication in SW480 colon cancer cells; 340,000 tested, 1.8% active; AID 624297; Potency, µM (titrated, usually from 46.1 µM), usual class: activators; SW480 DNA re-replication, Hoechst DNA content imaging, 48 h; further: nearly all actives have a fitted effect of over 55% in size
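SW480 cells exposed to compounds for 48 hr at 37 C, 5% CO2, then Hoechst-stained 40 min. Nuclear DNA content imaged by fluorescence scanning (405 nm excitation, 500-530 nm emission); re-replication scored as increased high-intensity nuclei.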
Chronic BCR inh = blocks chronic active B-cell receptor signaling | Potency, µM (doses to about 46.1 µM), hits mostly inhibitors | 340,000 tested, 0.05% active | ABC-DLBCL IkBa-CBG/CBR reporter, luminescence ratio, 4 h; active means well fitted inhibition curve with a large enough effect in the signal ratio, with a control signal flat, not every such curve was filed as active; inconclusive means small, poorly fitted or top-dose-only effect, or effect the other way, or a change in a side signal; the % refers to the signal ratio
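TMD8 ABC-DLBCL cells carrying doxycycline-inducible green luciferase fused to IkappaBalpha plus unfused red luciferase were exposed to compounds (up to 46 uM) for 4 hrs at 37C. Activity came from the overlap-corrected green/red luminescence ratio.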
DT40 TDP1 no CPT = qHTS for Inhibitors of human tyrosyl-DNA phosphodiesterase 1 (TDP1): qHTS in cells in absence of CPT | Potency, µM (top dose mostly 46.2 µM), usual class: inhibitors | 420,000 tested, 15% active | DT40 Tdp1-/- hTDP1 cells, no CPT, ATP luminescence, 48 h; further: nearly all actives have a fitted effect of over 55% in size
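DT40 Tdp1-/-;hTDP1 cells, no CPT (DMSO vehicle only), 400 cells/well; compounds pin-transferred; ≥48 hr, 37 °C; CellTiter-Glo 30 min RT dark, luminescence read.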
TDP1 cell CPT = growth inhibition of DT40 Tdp1-/-;hTDP1 cells with camptothecin (screen for TDP1 inhibitors) | chicken DT40 Tdp1-/-;hTDP1 cells + 20 nM CPT, ATP luminescence, 48 h | Potency, µM (titrated, usually from 46.2 µM), most hits filed as inhibitors | 420,000 tested, 12% active | AID 686979; further: nearly all actives have a fitted effect of over 55% in size
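Chicken DT40 Tdp1-/- cells stably complemented with human TDP1 were seeded at 400 cells/well in medium containing 20 nM camptothecin, exposed to pin-transferred compounds, and grown at 37 °C for at least 48 hr. Viability was read as ATP luminescence.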
IL-1B inflam inh = inflammasome signaling inhibition, IL-1 beta readout; activity change, % at 57.5 µM; THP-1 LPS/ATP IL-1B secretion, AlphaLISA, 16 h; active compounds read low; 360,000 tested, 4.7% active; in the data active means activity change below about -50%; inconclusive means mostly about -30% to -49%
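THP-1 cells pretreated 1 hr with compounds (up to 57.5 uM final), then stimulated with LPS (250 ng/mL final) plus ATP (1.25 mM final); secreted IL-1B measured by AlphaLISA after 16 hr, decreased signal indicating inhibition.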
Numbers stand for hits; [ ] = another dose, or the depositor's remark. Unless noted, the call rests on the fitted dose curve; in most records, active means well fitted curve in the direction sought with a large enough effect; inconclusive means small, poorly fitted or top-dose-only effect, or another doubt; inactive means no such curve, though single readings can be large; an effect the other way counts as inactive or inconclusive.

Screening O=C(Nc1cccc2nsnc12)c1ccc(-c2cccc(Cl)c2)o1 returned MCF10A rereplic 5.8µM, SW480 rereplic inactive[9.22 µM], Chronic BCR inh inactive, DT40 TDP1 no CPT inconclusive, TDP1 cell CPT inconclusive and IL-1B inflam inh inactive.
Cc1ccc(C)c(C(O)c2ncc(-c3ccc(F)cc3)[nH]2)c1 (configuration not stated) was read as DT40 TDP1 no CPT 15µM, TDP1 cell CPT 16µM and IL-1B inflam inh inactive.
Cc1ccc2nc(N(CCN(C)C)C(=O)C3CCN(S(=O)(=O)c4cccs4)CC3)sc2c1 was read as DT40 TDP1 no CPT inactive, TDP1 cell CPT inactive and IL-1B inflam inh inactive.
Screening CCCCN(CC)C(=O)c1oc2ccc(S(=O)(=O)N3CCCC3)cc2c1C returned MCF10A rereplic inactive, SW480 rereplic inactive, Chronic BCR inh inconclusive, DT40 TDP1 no CPT inactive, TDP1 cell CPT inconclusive and IL-1B inflam inh inactive.
Screening C=CCN1C(=O)NC(c2ccc(OC)cc2)(C(F)(F)F)S/C1=C(\C#N)c1nnc(N2CCOCC2)n1-c1ccccc1 (configuration not stated) returned MCF10A rereplic inconclusive, SW480 rereplic inactive, Chronic BCR inh inconclusive, DT40 TDP1 no CPT inactive, TDP1 cell CPT inactive and IL-1B inflam inh -52.
For Cc1cccc(Nc2nn3c(=O)c4ccccc4nc3s2)c1 the results were MCF10A rereplic inactive, SW480 rereplic inactive, Chronic BCR inh inactive, DT40 TDP1 no CPT inactive, TDP1 cell CPT inactive and IL-1B inflam inh inactive.
C=CCC(O)(CC=C)CNC(=O)c1ccc(OC)c(OC2CCN(C(C)=O)CC2)c1 was read as MCF10A rereplic inactive, SW480 rereplic inactive, Chronic BCR inh inactive, DT40 TDP1 no CPT inactive, TDP1 cell CPT inactive and IL-1B inflam inh inactive.
Cc1nnc(-c2ccc(N3CCOCC3)c([N+](=O)[O-])c2)o1 was read as MCF10A rereplic inactive, SW480 rereplic inactive, Chronic BCR inh inactive, DT40 TDP1 no CPT inactive, TDP1 cell CPT inactive and IL-1B inflam inh inactive.
`COc1cc(C=Cc2nnc3c4ccccc4cnn23)cc(OC)c1OC` gave DT40 TDP1 no CPT 0.82µM, TDP1 cell CPT 3.3µM and IL-1B inflam inh inactive.
Screening Cc1c(C#N)c(N)nc(Cl)c1C#N returned MCF10A rereplic inactive, SW480 rereplic inactive, Chronic BCR inh inconclusive, DT40 TDP1 no CPT inconclusive, TDP1 cell CPT inactive and IL-1B inflam inh -168.
Screening COc1ccc(C(=O)Nc2ccccc2Cc2ccccc2)c(OC)c1 returned MCF10A rereplic inconclusive, SW480 rereplic inactive, Chronic BCR inh inconclusive, DT40 TDP1 no CPT inconclusive, TDP1 cell CPT 18µM and IL-1B inflam inh inactive.
Screening CCCN(CCC)CCNC(=O)c1cc2c(=O)n(C)c3ccccc3c2n1C returned MCF10A rereplic inconclusive, SW480 rereplic inactive, Chronic BCR inh inactive, DT40 TDP1 no CPT 18µM, TDP1 cell CPT inconclusive and IL-1B inflam inh -63.
Screening N#CC1=C(N)Nc2nc3ccccc3n2C1c1ccc(Cl)cc1 (configuration not stated) returned MCF10A rereplic inactive, SW480 rereplic inactive, Chronic BCR inh inconclusive, DT40 TDP1 no CPT inconclusive, TDP1 cell CPT inconclusive and IL-1B inflam inh inactive.
CC1=C(C(=O)OC2CCCCC2)C(c2ccc(O)cc2)NC(=O)N1 (configuration not stated) was read as MCF10A rereplic inactive, SW480 rereplic inactive, Chronic BCR inh inactive, DT40 TDP1 no CPT inactive, TDP1 cell CPT inactive and IL-1B inflam inh inactive.
Cc1ccccc1NC(=O)C(=O)N/N=C/c1cccc(Br)c1 was read as MCF10A rereplic inactive, SW480 rereplic inactive, Chronic BCR inh inactive, DT40 TDP1 no CPT inactive, TDP1 cell CPT inactive and IL-1B inflam inh inactive.
`COc1ccc(NC(=O)C[C@H]2C(=O)N(c3ccc(OC)cc3)C[C@@H]2CSC)cc1` gave DT40 TDP1 no CPT inconclusive, TDP1 cell CPT inactive and IL-1B inflam inh inactive.
